We go through 1 sequence from article PMC7862700, “An all-to-all approach to the identification of sequence-specific readers for epigenetic DNA modifications on cytosine”.

Common to all, as to assay: DAPPL (digital affinity profiling via proximity ligation, sequencing); 10 mM Tris-HCl pH 7.5, 50 mM NaCl, 1 mM DTT, 4% glycerol, room temperature, 30 min; GST-TFs on glutathione beads, 16-mer random dsDNA library, 0.1% formaldehyde crosslink after washing; high values mean tight binding
One experiment has as its target T1, FEV (Homo sapiens, UniProt Q99581 1-238).
T1 sequence: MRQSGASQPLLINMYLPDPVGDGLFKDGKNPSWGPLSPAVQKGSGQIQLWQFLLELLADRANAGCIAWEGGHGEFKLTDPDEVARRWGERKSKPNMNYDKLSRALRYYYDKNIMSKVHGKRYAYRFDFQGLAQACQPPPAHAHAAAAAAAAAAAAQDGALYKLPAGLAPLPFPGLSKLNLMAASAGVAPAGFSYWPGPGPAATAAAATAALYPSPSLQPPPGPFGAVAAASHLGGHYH
The settings on record: protein: recombinant; tags: N-terminal GST; dsDNA, one strand shown. The method, boiled down: (§1)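 A tag-only sample was pooled with DNA-barcoded human transcription factors that had been expressed in yeast as GST fusions and captured on glutathione beads. The pools were incubated for 30 min at room temperature with 200 nmole of a random double-stranded 16-mer DNA library in Tris/NaCl/DTT/glycerol buffer, then washed, crosslinked with 0.1% formaldehyde, proximity-ligated (BsaI/T4 ligase, 1 h, 37 °C), PCR-amplified and sequenced on an Illumina NextSeq500. Binding signal is each hexamer's read frequency for a factor divided by its frequency for the tag-only sample.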

For a further experiment, the target named is ETV5 (Homo sapiens, UniProt P41161 1-510). The conditions noted are these: protein: recombinant; tags: N-terminal GST; dsDNA, one strand shown. The method, boiled down: as §1
Chain of ETV5 (P41161 whole entry): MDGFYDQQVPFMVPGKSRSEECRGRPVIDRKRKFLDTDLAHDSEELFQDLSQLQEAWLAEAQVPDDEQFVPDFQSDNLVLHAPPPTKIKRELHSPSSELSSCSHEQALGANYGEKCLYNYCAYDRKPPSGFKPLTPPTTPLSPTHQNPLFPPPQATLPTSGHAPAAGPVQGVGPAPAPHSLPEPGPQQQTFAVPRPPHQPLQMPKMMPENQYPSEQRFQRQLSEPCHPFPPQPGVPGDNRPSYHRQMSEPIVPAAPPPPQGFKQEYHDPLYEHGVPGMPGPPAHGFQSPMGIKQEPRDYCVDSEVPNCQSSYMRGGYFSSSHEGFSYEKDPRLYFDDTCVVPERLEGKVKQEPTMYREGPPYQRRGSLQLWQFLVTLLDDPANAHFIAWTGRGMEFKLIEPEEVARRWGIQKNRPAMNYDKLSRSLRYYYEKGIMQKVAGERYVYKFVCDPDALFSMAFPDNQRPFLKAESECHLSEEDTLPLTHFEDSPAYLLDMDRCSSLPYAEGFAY
A further experiment concerns the target HSF1 (Homo sapiens, UniProt Q00613 1-529). The conditions noted are these: protein: recombinant; tags: N-terminal GST; chain copies: 3; dsDNA, one strand shown. The method, boiled down:
as §1

Another experiment has as its target T2, SPIC (Homo sapiens, UniProt Q8N5J4 1-248).
T2 sequence: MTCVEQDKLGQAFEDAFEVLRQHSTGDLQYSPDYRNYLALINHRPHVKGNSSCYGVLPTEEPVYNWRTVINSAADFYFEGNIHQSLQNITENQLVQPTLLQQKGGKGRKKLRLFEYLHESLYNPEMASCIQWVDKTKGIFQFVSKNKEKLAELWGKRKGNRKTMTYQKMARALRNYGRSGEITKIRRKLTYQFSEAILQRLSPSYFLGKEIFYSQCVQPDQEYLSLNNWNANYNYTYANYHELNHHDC
The conditions noted are these: protein: recombinant; tags: N-terminal GST; dsDNA, one strand shown. The procedure, abridged:
as §1

Another experiment addresses ELF4 (Homo sapiens, UniProt Q99607 1-663). The conditions noted are these: protein: recombinant; tags: N-terminal GST; dsDNA, one strand shown. The method, boiled down:
as §1

The target in another experiment is T3, ELK4 (Homo sapiens, UniProt P28324-2 1-405).
T3 sequence: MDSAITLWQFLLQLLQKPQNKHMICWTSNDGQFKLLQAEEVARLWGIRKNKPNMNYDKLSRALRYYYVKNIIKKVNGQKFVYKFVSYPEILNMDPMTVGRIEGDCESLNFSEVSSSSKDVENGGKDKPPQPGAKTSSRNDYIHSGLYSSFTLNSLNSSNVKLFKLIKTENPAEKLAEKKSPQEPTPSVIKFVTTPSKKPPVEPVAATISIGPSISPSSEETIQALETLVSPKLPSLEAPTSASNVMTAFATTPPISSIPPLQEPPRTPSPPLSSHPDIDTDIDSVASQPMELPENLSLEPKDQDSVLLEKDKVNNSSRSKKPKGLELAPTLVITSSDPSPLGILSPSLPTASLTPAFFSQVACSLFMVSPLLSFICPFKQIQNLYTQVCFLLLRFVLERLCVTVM
The conditions noted are these: protein: recombinant; tags: N-terminal GST; dsDNA, one strand shown. The method, boiled down: as §1

The next experiment concerns the target T4, ETV2 (Homo sapiens, UniProt O00321 1-342).
T4 sequence: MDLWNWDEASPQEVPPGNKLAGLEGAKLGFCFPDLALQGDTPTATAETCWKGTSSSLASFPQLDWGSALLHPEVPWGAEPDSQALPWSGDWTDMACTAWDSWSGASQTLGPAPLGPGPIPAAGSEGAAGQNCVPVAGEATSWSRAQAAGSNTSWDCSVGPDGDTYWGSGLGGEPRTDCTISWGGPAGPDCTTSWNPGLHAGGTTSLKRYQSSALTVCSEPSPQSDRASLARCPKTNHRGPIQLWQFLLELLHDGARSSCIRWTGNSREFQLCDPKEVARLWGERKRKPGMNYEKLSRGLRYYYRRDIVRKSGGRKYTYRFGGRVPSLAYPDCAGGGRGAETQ
The conditions noted are these: protein: recombinant; tags: N-terminal GST; dsDNA, one strand shown. The procedure, abridged: as §1

The target of the next experiment is T5, ELF3 (Homo sapiens, UniProt P78545 1-371).
T5 sequence: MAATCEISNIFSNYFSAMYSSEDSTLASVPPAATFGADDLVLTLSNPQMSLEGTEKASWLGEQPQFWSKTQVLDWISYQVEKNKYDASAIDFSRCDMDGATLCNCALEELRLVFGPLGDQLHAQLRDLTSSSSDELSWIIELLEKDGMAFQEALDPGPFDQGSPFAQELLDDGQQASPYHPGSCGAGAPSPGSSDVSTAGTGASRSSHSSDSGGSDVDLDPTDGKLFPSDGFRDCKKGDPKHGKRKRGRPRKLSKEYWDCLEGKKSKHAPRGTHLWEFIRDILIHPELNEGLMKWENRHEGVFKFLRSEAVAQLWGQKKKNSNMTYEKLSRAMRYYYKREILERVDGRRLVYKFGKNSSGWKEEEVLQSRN
The conditions noted are these: protein: recombinant; tags: N-terminal GST; dsDNA, one strand shown. The method, boiled down:
as §1

The next experiment addresses CRX (Homo sapiens, UniProt O43186 1-299). The conditions noted are these: protein: recombinant; tags: N-terminal GST; dsDNA, one strand shown. The procedure, abridged:
as §1

Another experiment addresses ETV1 (Homo sapiens, UniProt P50549 1-477). The settings on record: protein: recombinant; tags: N-terminal GST; dsDNA, one strand shown. The method, boiled down:
as §1

The next experiment deals with T6, ERF (Homo sapiens, UniProt P50548 1-548).
T6 sequence: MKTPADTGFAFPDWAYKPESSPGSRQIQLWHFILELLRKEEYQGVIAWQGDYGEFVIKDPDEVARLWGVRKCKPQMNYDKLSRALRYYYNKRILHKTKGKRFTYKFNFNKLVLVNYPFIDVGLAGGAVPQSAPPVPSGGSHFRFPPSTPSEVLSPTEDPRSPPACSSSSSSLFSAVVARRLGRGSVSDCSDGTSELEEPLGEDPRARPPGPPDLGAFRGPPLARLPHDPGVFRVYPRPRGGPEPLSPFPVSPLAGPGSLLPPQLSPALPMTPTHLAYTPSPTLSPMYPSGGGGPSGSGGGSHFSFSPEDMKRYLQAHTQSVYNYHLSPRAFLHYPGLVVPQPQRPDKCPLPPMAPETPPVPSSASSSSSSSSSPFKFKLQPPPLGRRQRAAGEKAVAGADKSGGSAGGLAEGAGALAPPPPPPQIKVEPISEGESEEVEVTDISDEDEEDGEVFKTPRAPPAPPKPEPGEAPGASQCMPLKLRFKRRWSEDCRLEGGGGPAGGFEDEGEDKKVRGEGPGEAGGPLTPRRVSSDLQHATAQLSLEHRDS
The settings on record: protein: recombinant; tags: N-terminal GST; dsDNA, one strand shown. The method, boiled down:
as §1

A further experiment addresses T7, ETV3L (Homo sapiens, UniProt Q6ZN32 1-361).
T7 sequence: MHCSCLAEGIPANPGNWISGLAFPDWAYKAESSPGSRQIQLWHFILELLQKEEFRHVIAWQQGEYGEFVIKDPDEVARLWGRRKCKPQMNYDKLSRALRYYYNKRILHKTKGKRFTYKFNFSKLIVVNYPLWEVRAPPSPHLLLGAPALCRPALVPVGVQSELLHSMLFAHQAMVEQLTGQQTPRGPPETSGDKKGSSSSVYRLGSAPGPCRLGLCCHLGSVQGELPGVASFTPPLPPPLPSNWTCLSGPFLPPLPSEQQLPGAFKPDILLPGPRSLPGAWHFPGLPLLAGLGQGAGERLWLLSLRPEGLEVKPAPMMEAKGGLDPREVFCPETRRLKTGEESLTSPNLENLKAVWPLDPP
The conditions noted are these: protein: recombinant; tags: N-terminal GST; dsDNA, one strand shown. The method, boiled down:
as §1

The next experiment addresses T8, ETS2 (Homo sapiens, UniProt P15036 1-469).
T8 sequence: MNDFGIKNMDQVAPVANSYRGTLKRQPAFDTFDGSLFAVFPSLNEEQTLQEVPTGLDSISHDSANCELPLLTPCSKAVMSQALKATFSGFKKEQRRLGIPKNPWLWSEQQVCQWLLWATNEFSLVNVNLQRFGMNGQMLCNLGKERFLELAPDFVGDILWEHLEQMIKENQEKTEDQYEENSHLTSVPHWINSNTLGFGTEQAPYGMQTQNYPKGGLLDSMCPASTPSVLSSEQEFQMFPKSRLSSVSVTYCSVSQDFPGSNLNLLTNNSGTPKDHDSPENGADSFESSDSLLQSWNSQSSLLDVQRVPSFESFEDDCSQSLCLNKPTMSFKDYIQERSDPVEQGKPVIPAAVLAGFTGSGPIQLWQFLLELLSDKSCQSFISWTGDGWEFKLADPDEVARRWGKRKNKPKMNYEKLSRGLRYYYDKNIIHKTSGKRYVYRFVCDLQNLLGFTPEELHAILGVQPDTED
The conditions noted are these: protein: recombinant; tags: N-terminal GST; dsDNA, one strand shown. The procedure, abridged: as §1

Another experiment addresses T9, SPDEF (Homo sapiens, UniProt O95238 1-335).
T9 sequence: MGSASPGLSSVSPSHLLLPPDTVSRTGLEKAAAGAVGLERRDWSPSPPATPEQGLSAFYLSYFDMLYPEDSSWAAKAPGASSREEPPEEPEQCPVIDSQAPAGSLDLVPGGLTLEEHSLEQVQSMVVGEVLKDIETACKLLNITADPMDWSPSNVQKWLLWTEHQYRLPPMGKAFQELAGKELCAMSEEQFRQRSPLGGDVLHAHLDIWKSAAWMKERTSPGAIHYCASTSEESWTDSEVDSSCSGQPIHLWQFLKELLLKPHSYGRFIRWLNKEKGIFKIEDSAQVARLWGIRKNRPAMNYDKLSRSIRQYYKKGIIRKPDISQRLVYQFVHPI
The settings on record: protein: recombinant; tags: N-terminal GST; dsDNA, one strand shown. The method, boiled down: as §1

In another experiment the target is T10, ETV7 (Homo sapiens, UniProt Q9Y603 1-341).
T10 sequence: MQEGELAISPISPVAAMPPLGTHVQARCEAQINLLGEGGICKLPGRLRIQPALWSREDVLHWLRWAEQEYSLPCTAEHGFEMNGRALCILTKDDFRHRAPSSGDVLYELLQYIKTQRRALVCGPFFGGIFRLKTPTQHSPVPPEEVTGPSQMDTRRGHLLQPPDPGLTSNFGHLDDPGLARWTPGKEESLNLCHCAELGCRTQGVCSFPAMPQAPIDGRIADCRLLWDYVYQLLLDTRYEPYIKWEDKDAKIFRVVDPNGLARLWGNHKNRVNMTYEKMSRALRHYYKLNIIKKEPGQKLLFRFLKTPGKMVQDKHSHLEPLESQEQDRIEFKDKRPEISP
The conditions noted are these: protein: recombinant; tags: N-terminal GST; dsDNA, one strand shown. The procedure, abridged: as §1

The next experiment has as its target T11, ELF5 (Homo sapiens, UniProt Q9UKW6-2 1-255).
T11 sequence: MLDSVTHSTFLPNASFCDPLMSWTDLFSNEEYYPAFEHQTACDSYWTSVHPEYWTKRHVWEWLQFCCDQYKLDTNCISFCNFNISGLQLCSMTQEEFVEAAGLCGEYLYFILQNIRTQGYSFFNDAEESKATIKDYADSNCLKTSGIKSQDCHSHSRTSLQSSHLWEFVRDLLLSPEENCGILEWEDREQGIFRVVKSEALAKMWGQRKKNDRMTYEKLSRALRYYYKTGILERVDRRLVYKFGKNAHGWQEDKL
The conditions noted are these: protein: recombinant; tags: N-terminal GST; dsDNA, one strand shown. The method, boiled down: as §1

The next experiment deals with T12, ETV3 (Homo sapiens, UniProt P41162-2 1-143).
T12 sequence: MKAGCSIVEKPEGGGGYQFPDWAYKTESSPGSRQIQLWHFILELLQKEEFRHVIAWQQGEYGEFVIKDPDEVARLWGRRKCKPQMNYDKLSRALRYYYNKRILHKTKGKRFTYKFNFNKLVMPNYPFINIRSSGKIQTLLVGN
The settings on record: protein: recombinant; tags: N-terminal GST; dsDNA, one strand shown. The method, boiled down:
as §1

For another experiment, the target named is ETV6 (Homo sapiens, UniProt P41212 1-452). The settings on record: protein: recombinant; tags: N-terminal GST; dsDNA, one strand shown. The method, boiled down:
as §1

Chain of HSF1 (Q00613 whole entry): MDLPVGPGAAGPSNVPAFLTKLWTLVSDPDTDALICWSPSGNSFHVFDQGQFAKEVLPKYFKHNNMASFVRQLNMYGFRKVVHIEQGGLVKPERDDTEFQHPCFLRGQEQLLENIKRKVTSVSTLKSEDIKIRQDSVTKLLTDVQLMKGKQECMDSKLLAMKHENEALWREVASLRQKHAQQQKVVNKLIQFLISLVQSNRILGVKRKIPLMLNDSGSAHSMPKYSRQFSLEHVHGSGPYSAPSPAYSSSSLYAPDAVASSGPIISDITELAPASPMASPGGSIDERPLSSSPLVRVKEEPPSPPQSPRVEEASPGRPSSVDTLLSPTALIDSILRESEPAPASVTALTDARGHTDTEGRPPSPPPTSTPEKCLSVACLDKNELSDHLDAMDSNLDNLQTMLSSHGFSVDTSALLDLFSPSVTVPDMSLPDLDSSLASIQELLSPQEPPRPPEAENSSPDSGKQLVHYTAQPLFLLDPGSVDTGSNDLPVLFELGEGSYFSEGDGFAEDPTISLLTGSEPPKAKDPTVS
Chain of ETV1 (P50549 whole entry): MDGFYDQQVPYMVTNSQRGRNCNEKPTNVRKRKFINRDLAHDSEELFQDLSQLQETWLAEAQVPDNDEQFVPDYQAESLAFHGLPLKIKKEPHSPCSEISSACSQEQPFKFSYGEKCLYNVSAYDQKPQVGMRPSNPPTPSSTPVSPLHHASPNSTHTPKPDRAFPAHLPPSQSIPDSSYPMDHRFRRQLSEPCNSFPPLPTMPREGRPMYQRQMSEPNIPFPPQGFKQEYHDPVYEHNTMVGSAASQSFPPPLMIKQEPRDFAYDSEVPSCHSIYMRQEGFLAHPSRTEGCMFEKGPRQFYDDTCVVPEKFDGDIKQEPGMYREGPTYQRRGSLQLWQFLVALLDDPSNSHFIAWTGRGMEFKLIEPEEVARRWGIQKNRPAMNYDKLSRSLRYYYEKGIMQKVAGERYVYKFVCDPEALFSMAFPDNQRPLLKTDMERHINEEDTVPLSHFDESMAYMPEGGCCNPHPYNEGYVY
Chain of ELF4 (Q99607 whole entry): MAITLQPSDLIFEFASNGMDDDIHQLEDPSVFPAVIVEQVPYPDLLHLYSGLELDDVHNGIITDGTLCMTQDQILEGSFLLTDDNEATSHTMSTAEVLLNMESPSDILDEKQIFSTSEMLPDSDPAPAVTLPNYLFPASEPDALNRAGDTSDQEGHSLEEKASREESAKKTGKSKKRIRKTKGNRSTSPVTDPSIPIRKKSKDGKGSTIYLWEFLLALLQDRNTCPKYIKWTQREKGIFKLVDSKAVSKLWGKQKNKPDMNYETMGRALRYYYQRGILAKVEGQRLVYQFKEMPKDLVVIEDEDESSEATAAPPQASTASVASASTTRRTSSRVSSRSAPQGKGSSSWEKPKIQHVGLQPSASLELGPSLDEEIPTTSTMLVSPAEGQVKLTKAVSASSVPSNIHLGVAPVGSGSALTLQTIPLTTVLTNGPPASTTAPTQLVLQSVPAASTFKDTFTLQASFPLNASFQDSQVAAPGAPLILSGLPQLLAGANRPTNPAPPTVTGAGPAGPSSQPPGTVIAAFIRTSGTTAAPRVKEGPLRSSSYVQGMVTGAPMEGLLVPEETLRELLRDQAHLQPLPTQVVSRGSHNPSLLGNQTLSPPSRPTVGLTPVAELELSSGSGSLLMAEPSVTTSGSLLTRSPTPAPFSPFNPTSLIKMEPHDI
Chain of ETV6 (P41212 whole entry): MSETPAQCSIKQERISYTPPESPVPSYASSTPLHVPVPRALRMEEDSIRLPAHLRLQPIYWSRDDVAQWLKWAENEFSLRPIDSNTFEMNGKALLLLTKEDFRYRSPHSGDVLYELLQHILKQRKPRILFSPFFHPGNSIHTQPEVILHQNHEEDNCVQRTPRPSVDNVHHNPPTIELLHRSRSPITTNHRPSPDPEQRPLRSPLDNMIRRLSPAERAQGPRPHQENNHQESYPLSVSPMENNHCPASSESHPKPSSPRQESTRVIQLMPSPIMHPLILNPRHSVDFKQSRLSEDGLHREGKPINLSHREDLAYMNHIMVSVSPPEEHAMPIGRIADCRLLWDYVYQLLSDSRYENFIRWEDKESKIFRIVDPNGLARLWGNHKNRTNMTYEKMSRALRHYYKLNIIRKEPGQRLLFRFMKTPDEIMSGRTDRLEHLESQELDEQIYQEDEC
Chain of CRX (O43186 whole entry): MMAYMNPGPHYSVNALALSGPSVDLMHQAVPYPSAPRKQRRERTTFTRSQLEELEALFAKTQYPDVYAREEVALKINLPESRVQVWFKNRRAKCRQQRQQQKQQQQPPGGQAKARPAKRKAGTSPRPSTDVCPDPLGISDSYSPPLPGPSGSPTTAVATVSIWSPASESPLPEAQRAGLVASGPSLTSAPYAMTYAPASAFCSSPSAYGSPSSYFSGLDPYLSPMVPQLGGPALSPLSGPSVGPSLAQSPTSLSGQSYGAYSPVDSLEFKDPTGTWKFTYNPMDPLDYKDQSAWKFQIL

On to TACTTG, for which the binding signal with FEV was 1.22 fold enrichment (6-mer frequency, TF over GST control); with ETV5 it was 1.26 fold enrichment (6-mer frequency, TF over GST control); with HSF1, 1.26 fold enrichment (6-mer frequency, TF over GST control); with SPIC, 1.35 fold enrichment (6-mer frequency, TF over GST control); with ELF4, 1.39 fold enrichment (6-mer frequency, TF over GST control); with ELK4, 1.38 fold enrichment (6-mer frequency, TF over GST control). Further, the binding signal in the experiment with ETV2 was 1.46 fold enrichment (6-mer frequency, TF over GST control); with ELF3, 1.54 fold enrichment (6-mer frequency, TF over GST control); with CRX it was 1.5 fold enrichment (6-mer frequency, TF over GST control); with ETV1, 1.54 fold enrichment (6-mer frequency, TF over GST control); with ERF, 1.39 fold enrichment (6-mer frequency, TF over GST control); in the experiment with ETV3L, 1.45 fold enrichment (6-mer frequency, TF over GST control). The binding signal with ETS2 was 1.24 fold enrichment (6-mer frequency, TF over GST control); with SPDEF it was 1.21 fold enrichment (6-mer frequency, TF over GST control); with ETV7, 1.34 fold enrichment (6-mer frequency, TF over GST control); with ELF5, 1.35 fold enrichment (6-mer frequency, TF over GST control); with ETV3, 1.34 fold enrichment (6-mer frequency, TF over GST control); in the experiment with ETV6, 1.24 fold enrichment (6-mer frequency, TF over GST control).
